# Laboratory results reported in PubChem BioAssay (NCI).
# This is part of a sample that, as a whole, favours compounds with a hit. Of some 83,000 tested, about 20% had one in any assay.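 Note: values are percent growth. 100 is the growth of untreated cells, values between 100 and 0 indicate rising inhibition; between -100 and 0 indicates cell death.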 Active and inactive are the calls of the source. Rule for the calls: active = growth percent below 10; inactive = the rest.
# Tested on: TK-10 renal
# Experiment: NCI-60 one-dose screen, 48 h (100 = growth as untreated, 0 = no growth, -100 = all killed)
# Details: 10 µM unless noted
row,SMILES,growth
1,N/C(=N\OC(=O)c1ccccc1)C(Cc1ccccc1)C(=O)NOC(=O)c1ccccc1 (stereo not drawn),78.3% (inactive)
2,C=CCN(CC#N)CC=C,103% (inactive)
3,CCSc1cnnc2ccccc12,116% (inactive)
4,CCN1C(=O)N(CC)C2C1NN=c1s/c(=C\c3ccc(Br)cc3)c(=O)n12 (stereo not drawn),52.7% (inactive)
5,OC(COCc1ccccc1)COCc1ccccc1,109% (inactive)
6,N#CCCn1cnc2c(N)ncnc21,114% (inactive)
7,CCOC(=O)Nc1ccc2nc(Sc3ccc(Cl)cc3)sc2c1,53.1% (inactive)
8,O=C(O)CSc1ccc(NCc2oc(CO)cc(=O)c2O)cc1,111% (inactive)
9,COc1cccc(N2CCN(c3ncnc4cc[nH]c34)CC2)c1,52.8% (inactive)
10,CCCCc1nc(Cl)c(C2CC(c3ccc(S(N)(=O)=O)cc3)=NN2c2cc(Cl)cc(Cl)c2)[nH]1 (stereo not drawn),84.6% (inactive)
11,CS(=O)(=O)c1ccc(Cl)c([N+](=O)[O-])c1,108% (inactive)
12,CC(C)CC(=O)C(CCc1ccccn1)C(C)C (stereo not drawn),102% (inactive)
13,CC(C)c1ccc(-c2cnc3nonc3n2)cc1,47.5% (inactive)
14,Cc1ccc(Nc2cc(Cl)c([N+](=O)[O-])cc2[N+](=O)[O-])cc1,15.5% (inactive)
15,COc1cc2c(=O)n(CCCN(C)C)c3c4cc[nH]c4ncc3c2cc1OC,53.7% (inactive)
16,COc1cc(C2CC(c3ccc(C)cc3)=NN2C=O)ccc1Oc1nc2c(c(=O)n(C)c(=O)n2C)n1C (stereo not drawn),113% (inactive)
17,CC(C)CCSc1nc(-c2ccc(F)cc2)c(C#N)c(N2CCCCC2)n1,97.4% (inactive)
18,FC(F)(F)c1nn[nH]n1,111% (inactive)
19,CCN(CC)CCNC(=O)n1cc(-c2ccncc2)c(-c2cc(Cl)cc(OC)c2)n1,30.1% (inactive)
20,CS(=O)(=O)c1ccc(C(=O)Nc2ccc(Cl)c(-c3ccccn3)c2)c(Cl)c1,11.9% (inactive)
21,CCOC(=O)c1cc(N)nc2ccccc12,106% (inactive)
22,CCCCCCCOc1cccc(/C=C2\N=C3SCCCN3C2=O)c1,96.2% (inactive)
23,Cn1cnc([N+](=O)[O-])c1S(=O)(=O)Oc1ccccc1,101% (inactive)
24,Cc1c(C(=O)CCl)c(=O)n(-c2ccccc2)n1C,40.1% (inactive)
25,CCN(CC)c1cc(C)c(Cc2c(OC)ccc3ccccc23)cc1C,95.6% (inactive)

# Tested on: ACHN renal
# Experiment: as above
# Details: 10 µM unless noted
row,SMILES,growth
1,O=C(c1ccccc1)C1OC1C(=O)c1ccccc1 (stereo not drawn),33.1% (inactive)
2,CC(C)=CC[C@@H]1CC2(CC=C(C)C)C(=O)C(OC3(C(=O)c4ccccc4)C(=O)C4(CC=C(C)C)C[C@@H](CC=C(C)C)C(C)(C)C(CC=C(C)C)(C4=O)C3=O)(C(=O)c3ccccc3)C(=O)C(CC=C(C)C)(C2=O)C1(C)C (stereo partly drawn),4.64% (active)
3,CCCCc1nc(Cl)c(C2CC(c3ccc(S(N)(=O)=O)cc3)=NN2c2ccc(C#N)cc2)[nH]1 (stereo not drawn),101% (inactive)
4,COc1cc(Cl)cc(-c2nn(C(=O)NCCN3CCOCC3)cc2-c2ccncc2)c1,65.6% (inactive)
5,O=[N+]([O-])c1ccc(N=Nc2c(NNc3ccc([N+](=O)[O-])cn3)cc(S(=O)(=O)O)c3ccccc23)nc1,57.4% (inactive)
6,NC(=S)N1N=C(c2ccc(Cl)cc2)CC1c1cc2ccccc2[nH]c1=O (stereo not drawn),107% (inactive)
7,NC(=O)N/N=C\c1ccc([N+](=O)[O-])o1,98.8% (inactive)
8,Cc1cc(N)cc(C)c1-c1c(Br)cc(N)cc1Br,56.2% (inactive)
9,O=C1CCCN1C1CCN2CCCc3cccc1c32 (stereo not drawn),106% (inactive)
10,CCCCCCCCCCCCCCCC1=NCCN1,71.2% (inactive)
11,C=CCCCCOc1cccc(/C=C2\N=C3SCCCN3C2=O)c1,99.2% (inactive)
12,CC(CN1CCN(CC(C)Nc2ccnc3cc(Cl)ccc23)CC1)Nc1ccnc2cc(Cl)ccc12 (stereo not drawn),19.1% (inactive)
13,CCN1CCN(Cc2ccc(NC(=O)Nc3ccc(-n4ccc5c(NC(=O)c6ccccc6)nccc54)cc3)cc2C(F)(F)F)CC1,-46.3% (active)
14,N/C(=N\OC(=O)c1ccccc1)C(Cc1ccccc1)C(=O)NOC(=O)c1ccccc1 (stereo not drawn),15.1% (inactive)
15,C=CCN(CC#N)CC=C,109% (inactive)
16,CCSc1cnnc2ccccc12,95.1% (inactive)
17,CCN1C(=O)N(CC)C2C1NN=c1s/c(=C\c3ccc(Br)cc3)c(=O)n12 (stereo not drawn),29.2% (inactive)
18,OC(COCc1ccccc1)COCc1ccccc1,99% (inactive)
19,N#CCCn1cnc2c(N)ncnc21,94% (inactive)

row,SMILES,growth
1,CCOC(=O)Nc1ccc2nc(Sc3ccc(Cl)cc3)sc2c1,61.5% (inactive)
2,O=C(O)CSc1ccc(NCc2oc(CO)cc(=O)c2O)cc1,97.3% (inactive)
3,COc1cccc(N2CCN(c3ncnc4cc[nH]c34)CC2)c1,59.6% (inactive)
4,CCCCc1nc(Cl)c(C2CC(c3ccc(S(N)(=O)=O)cc3)=NN2c2cc(Cl)cc(Cl)c2)[nH]1 (stereo not drawn),59.7% (inactive)
5,CS(=O)(=O)c1ccc(Cl)c([N+](=O)[O-])c1,108% (inactive)
6,CC(C)CC(=O)C(CCc1ccccn1)C(C)C (stereo not drawn),101% (inactive)
7,CC(C)c1ccc(-c2cnc3nonc3n2)cc1,51.3% (inactive)
8,Cc1ccc(Nc2cc(Cl)c([N+](=O)[O-])cc2[N+](=O)[O-])cc1,26% (inactive)
9,COc1cc2c(=O)n(CCCN(C)C)c3c4cc[nH]c4ncc3c2cc1OC,26.6% (inactive)
10,COc1cc(C2CC(c3ccc(C)cc3)=NN2C=O)ccc1Oc1nc2c(c(=O)n(C)c(=O)n2C)n1C (stereo not drawn),88.1% (inactive)
11,CC(C)CCSc1nc(-c2ccc(F)cc2)c(C#N)c(N2CCCCC2)n1,91.8% (inactive)
12,FC(F)(F)c1nn[nH]n1,109% (inactive)
13,CCN(CC)CCNC(=O)n1cc(-c2ccncc2)c(-c2cc(Cl)cc(OC)c2)n1,57.1% (inactive)
14,CS(=O)(=O)c1ccc(C(=O)Nc2ccc(Cl)c(-c3ccccn3)c2)c(Cl)c1,27.9% (inactive)
15,CCOC(=O)c1cc(N)nc2ccccc12,105% (inactive)
16,CCCCCCCOc1cccc(/C=C2\N=C3SCCCN3C2=O)c1,96.4% (inactive)
17,Cn1cnc([N+](=O)[O-])c1S(=O)(=O)Oc1ccccc1,17.1% (inactive)
18,Cc1c(C(=O)CCl)c(=O)n(-c2ccccc2)n1C,47% (inactive)
19,CCN(CC)c1cc(C)c(Cc2c(OC)ccc3ccccc23)cc1C,99.4% (inactive)
